Laboratory results reported in PubChem BioAssay (NCATS).
Inconclusive results are not listed. The source made the active and inactive calls. Unless noted, calls follow the shape of the dose curve; as a rule, active = well fitted curve in the direction sought with a large enough effect; inconclusive = small, poorly fitted or top-dose-only effect, or another doubt; inactive = no such curve, though single readings can be large; an effect the other way counts as inactive or inconclusive.

Key:
[1] = biological target: Furin (Homo sapiens) (UniProt P09958); assay: Furin counterscreen qHTS for Zika virus inhibitors (AID 1347149); also: nearly all actives have a fitted effect of over 70% in size; also: potency is read from the fitted curve at half-maximal effect;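 as to activity change, negative = inhibition: purified recombinant full-length human furin enzyme at 5 nM; fluorescence gain from furin cutting a BOC-RVRR-AMC peptide substrate over 15 min; top concentration of the series differs between compounds; plate controls were no-inhibitor control for no effect and no-enzyme control for full effect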
Outline: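 Counterscreen measures cleavage of 2 microM BOC-RVRR-AMC, below its ~15 microM Km, by 5 nM full-length human furin at pH 7.0 after a 15-min compound preincubation. Inhibition derives from the 15-min fluorescence increase at 37C.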

[2] = ZIKV-mCherry secondary qHTS for Zika virus inhibitors (AID 1347158); also: top concentration of the series differs between compounds
Outline: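 Compounds were tested in Vero monkey kidney cells infected with recombinant mCherry-expressing Zika virus at MOI 1 for 48-72 h at 37 °C. Fixed cells were nuclear-stained and imaged, and infection rate was taken as the fraction of mCherry-positive cells.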

[3] = tested on: Zika virus NS2B-NS3 protease (linked); assay: 384 well plate NINDS AMC confirmatory qHTS for Zika virus inhibitors (AID 1347163); also: nearly all actives have a fitted effect of over 50% in size; also: potency is read from the fitted curve at half-maximal effect;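 as to activity change, negative = inhibition: linked protease at 5 30 or 60 nM final depending on run; fluorescence of AMC released from Ac-VKTGKR-AMC peptide cleaved by the protease; top concentration of the series differs between compounds; 0% = no-inhibitor control and -100% = no-enzyme control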
Outline: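 Fluorescence at 355/460 nm was read after 25 minutes of cleavage of 30 microM Ac-VKTGKR-AMC at room temperature, in the dark. Before substrate addition, compounds (up to 1 mM final) sat ~15 minutes with 5, 30 or 60 nM linked protease. Signals were normalized to no-enzyme and no-inhibitor wells.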

[4] = biological target: Cytochrome P450 2C9 (Homo sapiens) (UniProt P11712); assay: Cytochrome P450 family 2 subfamily C member 9 (CYP2C9) small molecule antagonists: luciferase biochemical (cell-free) qHTS assay (AID 1645842; active = well fitted curve in the direction sought with a large enough effect in the repeat runs; an effect the other way counts as inactive or inconclusive; also: series mostly up to about 57 µM; % is scaled to controls: 0 for no effect and ±100 for the full control effect; nearly all actives have a fitted effect of over 55% in size)
Outline: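 P450-Glo CYP2C9 system: proluciferin substrate with enzyme in mix containing 0.4% BSA, 10 min at room temperature, then NADPH regeneration solution added and incubated 1 h at 37C. Detection reagent stopped reaction; luminescence read after 20 min as RLU.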

[5] = Confirmatory screen NINDS Rhodamine qHTS for Zika virus inhibitors (AID 1347161); also: nearly all actives have a fitted effect of over 60% in size; also: potency is read from the fitted curve at half-maximal effect;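 as to activity change, negative = inhibition: purified Zika NS2B-NS3 protease with linked NS2B cofactor domain and Rhodamine110 peptide substrate; series mostly up to about 110 µM; plate controls were no-inhibitor control for no effect and no-enzyme control for full effect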
Outline: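 Single-chain NS2B-NS3 protease, 25 nM, pH 8.0; compounds preincubated 15 min. Activity: Rhodamine110 release from 1.5 microM substrate over 15 min, room temperature, data fitted to 4-parameter Hill.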

[6] = tested on: Zika virus NS2B-NS3 protease (linked construct); assay: 384 well plate NINDS Rhodamine confirmatory qHTS for Zika virus inhibitors (AID 1347164);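 also: fluorescence from protease cleavage of Ac-LKRR-rhodamine 110 substrate; nearly all actives have a fitted effect of over 65% in size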; also: potency is read from the fitted curve at half-maximal effect
Outline: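 Linked protease at a final 5 nM, 30 nM or 60 nM was preincubated ~15 min with compounds, then given 10 microM Ac-LKRR-Rhodamine 110. Fluorescence (ex 485/em 538 nm) after 25 min in the dark at room temperature.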

[7] = Tertiary RLuc qRT-PCR qHTS assay for Zika virus inhibitors (AID 1347169); also: top concentration of the series differs between compounds; % is scaled to controls: 0 for no effect and ±100 for the full control effect; nearly all actives have a fitted effect of over 55% in size
Outline: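 Vero cells (1,000 per well) plated overnight at 37 degrees C, treated with compound in DMSO, then infected with recombinant ZIKV-RLuc (Cambodian) at MOI 1-2 for 48-72 hrs. Live-cell Renilla luciferase substrate added; luminescence read after 1-1.5 hrs.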

[8] = biological target: Rap guanine nucleotide exchange factor 3 (Homo sapiens) (UniProt O95398); assay: Confirmatory qHTS for antagonist of cAMP-regulated guanine nucleotide exchange factor 3 (EPAC1) (AID 1645880); also: nearly all actives have a fitted effect of over 55% in size
Outline: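 Released BODIPY-GDP fluoresces less than Rap1-bound BODIPY-GDP; the signal is followed at 480/540 nm at 5-min intervals over 30 min, after 5 min at room temperature. Reactions contain 100 nM EPAC1, 250 nM RAP1B-BODIPY-GDP and 50 uM GDP; results are normalized to ATA and DMSO.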

[9] = biological target: Rap guanine nucleotide exchange factor 3 (Homo sapiens) (UniProt O95398); assay: Confirmatory qHTS for agonist of cAMP-regulated guanine nucleotide exchange factor 3 (EPAC1) (AID 1645881);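 also: EPAC1 catalysed release of BODIPY-GDP from Rap1B seen as fluorescence loss; 100% = effect of cAMP agonist control; nearly all actives have a fitted effect of over 75% in size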
[10] = biological target: Rap guanine nucleotide exchange factor 4 (Homo sapiens) (UniProt Q8WZA2); assay: Confirmatory qHTS for agonist of cAMP-regulated guanine nucleotide exchange factor 4 (EPAC2) (AID 1645884);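 also: nucleotide exchange releases bodipy-GDP from Rap1 and this lowers its fluorescence; % is scaled to controls: 0 for no effect and ±100 for the full control effect; nearly all actives have a fitted effect of over 65% in size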
[11] = biological target: Rap guanine nucleotide exchange factor 4 (Homo sapiens) (UniProt Q8WZA2); assay: Confirmatory qHTS for antagonist of cAMP-regulated guanine nucleotide exchange factor 4 (EPAC2) (AID 1645885); also: % is scaled to controls: 0 for no effect and ±100 for the full control effect; nearly all actives have a fitted effect of over 25% in size
[12] = biological target: Rap guanine nucleotide exchange factor 3 (Homo sapiens) (UniProt O95398); assay: Counterscreen qHTS for antagonist of cAMP-regulated guanine nucleotide exchange factor 3 (EPAC1) (AID 1645888); also: % of control where 0% means no effect
Outline: (§1)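 Rap1B–BODIPY-GDP (250 nM) with 50 uM GDP; compounds pin-transferred to 9.74 nM–152 uM final (activator) or from 7.32 nM upwards (inhibitor). Fluorescence Ex/Em 480/540 nm read at 5 and 30 min, then after adding cAMP or buffer, at room temperature.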

[13] = biological target: Rap guanine nucleotide exchange factor 3 (Homo sapiens) (UniProt O95398); assay: Counterscreen qHTS for agonist of cAMP-regulated guanine nucleotide exchange factor 3 (EPAC1) (AID 1645889); also: % of control where 0% means no effect; nearly all actives have a fitted effect of over 40% in size
Outline: as §1

[14] = biological target: Calcium and integrin-binding protein 1 (Homo sapiens) (UniProt Q99828); assay: Primary qHTS for Identification of Calcium Integrin Binding Protein 1 (CIB1) Competitor (AID 1508620);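 also: GST tagged CIB1 binding a fluorescein labelled alphaIIb integrin peptide tracer; top concentration of the series differs between compounds; % is scaled to controls: 0 for no effect and ±100 for the full control effect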
Outline: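 Fluorescence polarization competition: GST-tagged CIB1 (1 uM final) preincubated with compound 15 min at room temperature, then FITC-labelled alphaIIb peptide (100 nM final) added. After 15 min at room temperature, polarization read at Ex 480/Em 540.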

[15] = biological target: Cytochrome P450 1A2 (Homo sapiens) (UniProt P05177); assay: p450-cyp1a2 (AID 410; calls by dose curve; also: potency is read from the fitted curve at half-maximal effect)
Outline: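 O-Demethylation of luciferin 6' methyl ether by human CYP1A2 is monitored as luciferase luminescence. Substrate sits at Km (100uM); enzyme is 20nM. Values are scaled to 57 uM furafylline as maximal inhibition.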

[16] = biological target: Glucocorticoid receptor (Homo sapiens) (UniProt P04150); assay: GR-GFP Redistribution (AID 450;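 active = compounds whose dose series gives a full or clear partial fitted curve of increased nuclear translocation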; also: potency is read from the fitted curve at half-maximal effect); settings: U2OS GR-GFP nuclear translocation, laser cytometry, 2 h
[17] = biological target: Glucocorticoid receptor (Homo sapiens) (UniProt P04150); assay: GR-EFC Redistribution (AID 451; calls by dose curve; also: potency is read from the fitted curve at half-maximal effect); settings: CHO-K1 GR-EFC translocation, beta-gal luminescence, 2 h
Outline: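 CHO-K1 cells expressing nuclear EA and GR-ED fragments of b-gal; compounds titrated up to 46 uM final, 2 h at 37 C. GR nuclear translocation read as complemented b-gal luminescence after 1 h RT detection.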

[18] = biological target: Mitogen-activated protein kinase 10 (Mus musculus) (UniProt Q61831); assay: JNK3 AlphaScreen Assay (AID 530; active = well fitted curve in either direction with a large enough effect, not every such curve was filed as active;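 also: kinase came from lysate of stimulated human HepG2 cells; potency is read from the fitted curve at half-maximal effect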)
Outline: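 Activity was read by AlphaScreen after JNK3-containing HepG2 lysate (cytokine pre-activated) phosphorylated biotinylated GST-cJun with 10 uM ATP at room temperature. Phospho-Ser73 cJun antibody with Protein-A acceptor beads provided detection.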

[19] = biological target: Cytochrome P450 2C9 (Homo sapiens) (UniProt P11712); assay: qHTS Assay for Inhibitors and Substrates of Cytochrome P450 2C9 (AID 883); also: potency is read from the fitted curve at half-maximal effect; nearly all actives have a fitted effect of over 60% in size
Outline: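 Human CYP2C9 (10nM) with Luciferin-H at 100uM (its KM) in 25mM KPO4; compound preincubated 10 min at 37C, then NADPH regeneration for 60 min at 37C. Luciferin read by luminescence after detection reagent; normalized to 57uM sulphaphenazole as full inhibition.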

[20] = biological target: Cytochrome P450 3A4 (Homo sapiens) (UniProt P08684); assay: qHTS Assay for Activators of Cytochrome P450 3A4 (AID 885); also: nearly all actives have a fitted effect of over 65% in size
Outline: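 CYP3A4 activity: Luciferin-PPXE O-dealkylation, 25uM substrate, 200mM KPO4, RT throughout. Read-out is luciferase luminescence; higher values reflect activation.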

[21] = biological target: Cytochrome P450 2D6 (Homo sapiens) (UniProt P10635); assay: qHTS Assay for Inhibitors and Substrates of Cytochrome P450 2D6 (AID 891); also: potency is read from the fitted curve at half-maximal effect; nearly all actives have a fitted effect of over 60% in size
Outline: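 Luminescent read-out of luciferin formed by 5 nM human CYP2D6 demethylating 30 uM Luciferin-ME EGE (Km level) over 60 min at room temperature after NADPH regeneration addition. Data normalized to full inhibition by 1.43 uM quinidine.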

[22] = biological target: Cytochrome P450 2C19 (Homo sapiens) (UniProt P33261); assay: qHTS Assay for Inhibitors and Substrates of Cytochrome P450 2C19 (AID 899); also: potency is read from the fitted curve at half-maximal effect; nearly all actives have a fitted effect of over 60% in size
Outline: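 5 nM human CYP2C19 with 10uM Luciferin-H EGE (at KM) in 50mM KPO4, compound preincubated 10 min at 37C, then NADPH regeneration for 60 min at 37C. Luciferin read by luminescence after detection reagent; normalized to 57uM ketoconazole as full inhibition.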

[23] = biological target: DNA dC->dU-editing enzyme APOBEC-3G (Homo sapiens) (UniProt Q9HC16); assay: qHTS for inhibitors of Vif-A3G interactions: Validation (AID 588379); also: 0% is about no effect
Outline: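 Yellow fluorescence (Ex 488, Em 500-530) of Vif-coexpressing HeLa A3G-eYFP cells, scanned by Acumen cytometer, reports blocked A3G degradation. Cells plated at 700/well overnight at 37 deg C before compound addition, then a further overnight compound incubation at 37 deg C.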

[24] = Vero cells viability qHTS for Zika virus inhibitors (AID 1347167); also: % is scaled to controls: 0 for no effect and ±100 for the full control effect
Outline: (§2)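 qHTS titration; 24-48 h compound exposure, 37 degrees C/5% CO2; DMEM, 4% FBS; CellTiter Glo ATP luminescence.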

[25] = HepG2 cells viability qHTS for Zika virus inhibitors (AID 1347168); also: % is scaled to controls: 0 for no effect and ±100 for the full control effect
Outline: as §2

[26] = Primary qHTS for small molecule stabilizers of the endoplasmic reticulum resident proteome: Secreted ER Calcium Modulated Protein (SERCaMP) assay (AID 1508630); also: % is scaled to controls: 0 for no effect and ±100 for the full control effect
Outline: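 The SH-SY5Y reporter protocol was run at 3 concentrations up to 38.3 uM (primary) or 11 concentrations (follow-up): 16 h compound, 100 nM thapsigargin for 4 h, then extracellular luciferase luminescence.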

[27] = biological target: Glutathione peroxidase 1 (Homo sapiens) (UniProt P07203); assay: Primary qHTS Assay for Inhibitors of Recombinant Selenoprotein Glutathione Peroxidase 1 (GPX1) (AID 1845191); also: % is scaled to controls: 0 for no effect and ±100 for the full control effect; nearly all actives have a fitted effect of over 65% in size
Outline: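 GR-coupled readout: NADPH consumption tracked by fluorescence, ex 340/em 450 nm, at t=0 and after 15 min at RT. Final mix 10 nM GPX1, 1 mM GSH, 0.5 mM CHP, 0.5 mM NADPH, 100 nM GR, 0.01% BSA, following 30 min enzyme–compound preincubation.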

Furin (Homo sapiens), sequence (P09958 whole entry, looked up): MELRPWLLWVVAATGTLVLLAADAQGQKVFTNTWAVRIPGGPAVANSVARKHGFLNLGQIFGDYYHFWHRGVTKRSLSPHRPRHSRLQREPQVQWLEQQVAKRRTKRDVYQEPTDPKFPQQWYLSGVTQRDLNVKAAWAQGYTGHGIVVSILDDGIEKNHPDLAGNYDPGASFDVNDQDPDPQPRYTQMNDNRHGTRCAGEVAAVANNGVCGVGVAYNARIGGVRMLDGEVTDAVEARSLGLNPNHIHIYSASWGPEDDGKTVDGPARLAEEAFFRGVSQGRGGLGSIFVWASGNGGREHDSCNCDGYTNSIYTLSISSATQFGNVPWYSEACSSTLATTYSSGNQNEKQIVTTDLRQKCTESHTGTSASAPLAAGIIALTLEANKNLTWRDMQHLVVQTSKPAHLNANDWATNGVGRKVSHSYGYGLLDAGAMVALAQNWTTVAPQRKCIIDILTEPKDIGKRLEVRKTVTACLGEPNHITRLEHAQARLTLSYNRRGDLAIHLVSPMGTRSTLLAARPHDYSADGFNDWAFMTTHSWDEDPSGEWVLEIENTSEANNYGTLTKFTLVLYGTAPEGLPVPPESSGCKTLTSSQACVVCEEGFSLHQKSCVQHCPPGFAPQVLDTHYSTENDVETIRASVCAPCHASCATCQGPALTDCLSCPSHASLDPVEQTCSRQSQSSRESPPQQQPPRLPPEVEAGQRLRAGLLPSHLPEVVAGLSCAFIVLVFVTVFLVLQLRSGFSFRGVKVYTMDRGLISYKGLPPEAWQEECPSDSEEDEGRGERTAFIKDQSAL
Rap guanine nucleotide exchange factor 3 (Homo sapiens), sequence (O95398 whole entry, looked up): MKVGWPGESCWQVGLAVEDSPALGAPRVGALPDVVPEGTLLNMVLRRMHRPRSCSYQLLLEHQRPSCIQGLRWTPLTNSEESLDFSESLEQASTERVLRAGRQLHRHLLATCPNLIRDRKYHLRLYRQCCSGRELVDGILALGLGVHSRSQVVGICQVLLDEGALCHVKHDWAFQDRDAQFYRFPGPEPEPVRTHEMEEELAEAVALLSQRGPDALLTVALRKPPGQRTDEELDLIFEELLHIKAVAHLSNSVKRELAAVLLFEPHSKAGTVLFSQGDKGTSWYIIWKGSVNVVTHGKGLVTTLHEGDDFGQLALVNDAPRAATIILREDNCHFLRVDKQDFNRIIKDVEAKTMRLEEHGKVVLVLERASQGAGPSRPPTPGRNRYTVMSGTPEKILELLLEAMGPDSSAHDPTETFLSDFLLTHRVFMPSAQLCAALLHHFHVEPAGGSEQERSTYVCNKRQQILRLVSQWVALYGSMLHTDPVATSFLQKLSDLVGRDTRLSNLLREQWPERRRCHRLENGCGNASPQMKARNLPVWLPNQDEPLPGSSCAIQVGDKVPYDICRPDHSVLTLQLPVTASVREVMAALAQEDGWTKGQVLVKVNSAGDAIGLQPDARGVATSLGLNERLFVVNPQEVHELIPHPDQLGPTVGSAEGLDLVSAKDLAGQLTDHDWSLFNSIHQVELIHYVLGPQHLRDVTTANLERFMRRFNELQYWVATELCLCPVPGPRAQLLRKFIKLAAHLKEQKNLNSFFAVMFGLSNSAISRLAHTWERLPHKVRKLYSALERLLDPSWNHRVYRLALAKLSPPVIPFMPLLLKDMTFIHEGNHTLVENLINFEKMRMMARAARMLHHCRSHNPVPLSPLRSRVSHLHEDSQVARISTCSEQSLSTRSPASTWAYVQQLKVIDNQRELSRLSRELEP
Glucocorticoid receptor (Homo sapiens), sequence (P04150 whole entry, looked up, the tested form may be a part): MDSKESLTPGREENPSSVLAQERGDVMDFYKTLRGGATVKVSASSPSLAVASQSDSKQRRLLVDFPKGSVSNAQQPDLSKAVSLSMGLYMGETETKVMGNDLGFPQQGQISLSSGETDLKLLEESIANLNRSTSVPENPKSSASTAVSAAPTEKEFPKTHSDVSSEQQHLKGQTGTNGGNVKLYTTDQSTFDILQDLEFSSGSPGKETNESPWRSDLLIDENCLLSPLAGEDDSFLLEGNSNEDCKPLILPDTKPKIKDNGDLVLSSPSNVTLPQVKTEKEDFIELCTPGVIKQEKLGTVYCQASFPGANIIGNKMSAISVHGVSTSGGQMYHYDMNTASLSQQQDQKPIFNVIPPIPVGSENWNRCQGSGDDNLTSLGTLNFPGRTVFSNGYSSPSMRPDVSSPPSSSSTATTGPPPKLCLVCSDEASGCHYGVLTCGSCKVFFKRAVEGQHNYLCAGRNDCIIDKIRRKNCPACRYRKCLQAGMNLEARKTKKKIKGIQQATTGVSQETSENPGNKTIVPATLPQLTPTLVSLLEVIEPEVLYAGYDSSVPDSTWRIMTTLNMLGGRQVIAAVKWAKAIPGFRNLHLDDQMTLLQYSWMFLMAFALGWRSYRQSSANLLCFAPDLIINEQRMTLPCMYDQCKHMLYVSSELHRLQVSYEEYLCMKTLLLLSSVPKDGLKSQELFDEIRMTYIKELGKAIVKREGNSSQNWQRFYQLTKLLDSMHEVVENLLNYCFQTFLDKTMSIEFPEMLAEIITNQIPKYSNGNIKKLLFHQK
Rap guanine nucleotide exchange factor 4 (Homo sapiens), sequence (Q8WZA2 whole entry, looked up): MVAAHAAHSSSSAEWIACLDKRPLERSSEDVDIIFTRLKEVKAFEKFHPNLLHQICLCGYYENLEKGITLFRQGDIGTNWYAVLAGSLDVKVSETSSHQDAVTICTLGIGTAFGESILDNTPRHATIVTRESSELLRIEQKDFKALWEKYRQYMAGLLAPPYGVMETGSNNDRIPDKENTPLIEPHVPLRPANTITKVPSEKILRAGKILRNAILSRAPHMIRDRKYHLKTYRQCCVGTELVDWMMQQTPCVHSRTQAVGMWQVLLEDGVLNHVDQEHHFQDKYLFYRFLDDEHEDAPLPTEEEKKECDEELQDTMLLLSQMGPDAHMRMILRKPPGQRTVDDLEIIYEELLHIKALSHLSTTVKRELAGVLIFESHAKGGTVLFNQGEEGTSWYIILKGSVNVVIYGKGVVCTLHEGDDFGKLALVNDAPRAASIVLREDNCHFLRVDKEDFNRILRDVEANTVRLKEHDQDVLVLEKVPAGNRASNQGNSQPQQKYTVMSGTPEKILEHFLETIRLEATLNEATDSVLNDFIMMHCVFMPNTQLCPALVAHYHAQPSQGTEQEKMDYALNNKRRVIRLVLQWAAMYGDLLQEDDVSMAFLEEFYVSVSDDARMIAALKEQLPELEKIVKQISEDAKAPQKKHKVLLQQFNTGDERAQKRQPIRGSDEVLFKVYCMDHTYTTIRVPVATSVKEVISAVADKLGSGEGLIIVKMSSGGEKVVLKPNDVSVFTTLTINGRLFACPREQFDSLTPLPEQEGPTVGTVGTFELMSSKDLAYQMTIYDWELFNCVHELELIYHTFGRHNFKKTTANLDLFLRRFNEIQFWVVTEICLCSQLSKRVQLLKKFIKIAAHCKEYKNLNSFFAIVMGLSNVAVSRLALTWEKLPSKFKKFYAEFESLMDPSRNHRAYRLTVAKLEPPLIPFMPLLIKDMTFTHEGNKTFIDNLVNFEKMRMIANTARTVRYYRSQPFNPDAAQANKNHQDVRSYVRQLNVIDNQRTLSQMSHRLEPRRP
Cytochrome P450 2C9 (Homo sapiens), sequence (P11712 whole entry, looked up): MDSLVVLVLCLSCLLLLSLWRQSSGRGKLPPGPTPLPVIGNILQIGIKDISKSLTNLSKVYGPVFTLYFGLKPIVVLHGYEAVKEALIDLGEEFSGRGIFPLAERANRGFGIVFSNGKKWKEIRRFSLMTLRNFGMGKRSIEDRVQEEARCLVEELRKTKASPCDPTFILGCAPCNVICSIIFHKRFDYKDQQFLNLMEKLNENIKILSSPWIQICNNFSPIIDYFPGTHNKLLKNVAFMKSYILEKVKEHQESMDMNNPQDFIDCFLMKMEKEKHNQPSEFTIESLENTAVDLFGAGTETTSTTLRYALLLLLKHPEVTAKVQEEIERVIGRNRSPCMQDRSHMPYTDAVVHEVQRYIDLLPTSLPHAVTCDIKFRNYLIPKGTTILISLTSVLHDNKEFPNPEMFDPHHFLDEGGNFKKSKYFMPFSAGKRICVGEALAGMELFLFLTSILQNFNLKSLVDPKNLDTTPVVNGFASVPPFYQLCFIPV
Glutathione peroxidase 1 (Homo sapiens), sequence (P07203 whole entry, looked up): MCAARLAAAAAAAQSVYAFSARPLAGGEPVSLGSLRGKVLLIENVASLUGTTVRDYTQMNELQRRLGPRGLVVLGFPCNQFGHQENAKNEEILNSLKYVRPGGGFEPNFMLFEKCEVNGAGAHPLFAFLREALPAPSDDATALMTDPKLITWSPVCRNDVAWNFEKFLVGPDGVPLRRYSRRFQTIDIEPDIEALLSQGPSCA
Calcium and integrin-binding protein 1 (Homo sapiens), sequence (Q99828 whole entry, looked up): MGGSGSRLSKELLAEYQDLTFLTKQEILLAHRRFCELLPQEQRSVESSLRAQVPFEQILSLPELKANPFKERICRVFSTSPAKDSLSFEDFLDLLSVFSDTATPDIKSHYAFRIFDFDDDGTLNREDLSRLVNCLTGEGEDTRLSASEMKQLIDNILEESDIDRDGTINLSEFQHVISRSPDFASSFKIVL
Cytochrome P450 2D6 (Homo sapiens), sequence (P10635 whole entry, looked up): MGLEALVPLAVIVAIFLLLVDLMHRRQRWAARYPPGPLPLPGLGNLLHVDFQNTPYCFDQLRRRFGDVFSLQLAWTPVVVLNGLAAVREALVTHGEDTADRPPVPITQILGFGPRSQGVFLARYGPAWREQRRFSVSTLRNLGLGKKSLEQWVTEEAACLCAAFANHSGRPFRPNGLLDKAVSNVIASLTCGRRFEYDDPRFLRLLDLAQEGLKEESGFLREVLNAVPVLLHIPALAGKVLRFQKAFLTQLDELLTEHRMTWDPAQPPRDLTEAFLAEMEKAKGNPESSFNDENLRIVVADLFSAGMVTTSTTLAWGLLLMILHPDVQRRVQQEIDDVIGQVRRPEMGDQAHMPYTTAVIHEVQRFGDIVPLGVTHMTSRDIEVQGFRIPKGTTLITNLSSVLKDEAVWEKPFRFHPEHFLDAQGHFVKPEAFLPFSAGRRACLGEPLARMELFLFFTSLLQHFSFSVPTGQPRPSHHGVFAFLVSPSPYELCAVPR

Cc1ccc(-c2nnc(Nc3ccccc3)c3ccccc23)cc1S(=O)(=O)NCc1nc2ccccc2[nH]1
inactive: Potency [2] | Potency [3] | Potency [4]
active: Potency [1] 41.8 µM

O=S(=O)(Nc1ccc(O)c(Sc2nc3ccccc3s2)c1)c1cc(Cl)ccc1Cl
active: Potency [5] 22.4 µM | Potency [3] 112 µM | Potency [6] 44.7 µM
inactive: Potency [1] | Potency [7]

CCCCCCc1cc2cc(-c3cn4c(n3)sc3cc(OC)ccc34)c(=O)oc2cc1O
inactive: Potency [1] | Potency [2] | Potency [3] | Potency [7] | Potency [8] | outcome [9] | outcome [10] | activity change, negative = inhibition [11] -6.89% [at 12.7 µM] | outcome [12] | Potency [13]

COC(=O)c1ccccc1NC(=O)CSc1nc(-c2ccccc2)cc(C(F)(F)F)n1
inactive: Potency [1] | Potency [5] | Potency [7]

Cc1cc(S(=O)(=O)Nc2ccc(C(=O)O)cc2)c(C)c(S(=O)(=O)c2ccc(Cl)cc2)c1
inactive: Potency [1] | Potency [2] | Potency [7]
active: Potency [6] 141 µM

Cc1cccc(C(=O)Nc2ccc(C(=O)OCc3cc(=O)n4nc(C5CC5)sc4n3)cc2)c1
active: Potency [1] 26.4 µM
inactive: Potency [2] | Potency [3] | Potency [7]

O=C(OCC#CCSc1nnc(-c2cccc3ccccc23)o1)c1ccc(F)cc1F
active: Potency [1] 46.9 µM
inactive: Potency [5] | Potency [7] | outcome [14]

Fc1cc(C2=Nn3c(COc4ccc(Cl)cc4Cl)nnc3S/C2=C\c2ccc(-c3ccc(Cl)cc3)o2)c(Cl)cc1Cl
active: Potency [3] 158 µM
inactive: Potency [1] | Potency [2] | Potency [6] | Potency [7]

CCOc1ccccc1NC(=O)c1ccc2oc(=O)c(S(=O)(=O)c3ccc(F)cc3)cc2c1
inactive: Potency [1] | Potency [5] | Potency [7]

Cc1ccc(NC(=O)CSc2ncccc2C(=O)Oc2ccccc2Cl)cc1Cl
inactive: Potency [1] | Potency [5]

O=C(O)COc1ccc(-c2nccc3c2C(=O)N(Cc2cccc(C(F)(F)F)c2)CC(COc2cccc(F)c2)O3)cc1 (configuration not stated)
inactive: Potency [1] | Potency [2] | Potency [7]

C=CC(C)(C)c1[nH]c2ccccc2c1C1=C(O)C(=O)C(c2c[nH]c3c(CC=C(C)C)cccc23)=C(O)C1=O
inactive: Potency [16] > 46 µM | Potency [17] > 46 µM | Potency [20] | Potency [23] | Potency [1] | Potency [24] | Potency [25] | Potency [7] | Potency [26] | outcome [9] | Potency [27]
active: Potency [15] 25.1 µM | Potency [18] 6.31 µM | Potency [19] 7.94 µM | Potency [21] 0.0063 µM | Potency [22] 1.26 µM | Potency [5] 49.4 µM | Potency [3] 11.2 µM | Potency [6] 0.631 µM | Potency [8] 4.98 µM
